Bioassay records: PubChem, several laboratories
Beta cell apopt = blocks beta cell apoptosis. INS-1E cytokine-induced death, ATP luminescence, 48 h; percent of positive-control rescue, neutral wells zero. protection from apoptosis, % (no concentration beside the values). actives 0.8% (n = 300,000);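 active = Every replicate reaches about 75%, or at least half do and their mean reaches it too, limit read from the data; inconclusive = At least half of replicates reach the limit but their mean does not; inactive = Under half of replicates reach the limit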;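 note: 0% = cytokine-treated negative control wells and 100% = positive control rescue; higher means more ATP so stronger rescue from cytokine killing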
Calb FLC = C. albicans growth modulation with fluconazole. C. albicans CaCi-2 (fluconazole-resistant clinical isolate) + fluconazole, Alamar Blue growth, 48 h. actives 0.57% (n = 300,000). growth inhibition, % (no concentration beside the values);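 active = growth inhibition above about 58% in most replicates, limit read from the data, passing the limit was not always enough; inconclusive = exactly half the replicates above a set limit; inactive = most replicates below a set limit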;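 note: all wells also contain fluconazole at 8 µg/ml as a sub-toxic cotreatment; 0% = median of DMSO wells and 100% = median of geldanamycin control wells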
Mdm2 MdmX PPI = disrupts the human Mdm2-MdmX interaction. O15151+Q00987. SaOS-2 split-luciferase Mdm2/MdmX complementation, luminescence. inhibition, % at 8 µM. actives 3% (n = 330,000). AID 485346;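 active = inhibition of at least 50% at 8 µM in the primary screen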
MPTP block = blocks calcium-induced mitochondrial swelling; AID 602449; inhibition, % at 10 µM; isolated mouse mitochondria, Ca2+ swelling absorbance, 30 min; actives 1.4% (n = 360,000);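 active = inhibition of 50% or more, scaled per plate between neutral and stimulator controls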;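 note: 0% = DMSO wells given calcium and 100% = 1 mM EGTA wells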
CSC inhib = blocks cancer stem cells; actives 1.1% (n = 300,000); AID 2717; inhibition, % at 7.5 µM; cancer stem cell-like cells viability, luminescence; in the data active = inhibition above about 75%; inconclusive = no clear call, values can overlap the other calls; tested in HMLE shEcad cells
Mdm2 MdmX conf = human Mdm2/MdmX binding inhibition, confirmed. shares compounds with Mdm2 MdmX PPI. AID 489028. actives 55% (n = 10,000). inhibition, % at 8 µM. luminescent assay; in the data active = inhibition above about 40%
FLuc counter = counter-screen for Mdm2/MdmX inhibitors: full-length luciferase | shares compounds with Mdm2 MdmX PPI | SaOS-2 full-length luciferase counterscreen, luminescence | inhibition, % at 8 µM | actives 77% (n = 6,200) | AID 504607;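 active = mean inhibition at 8 µM reaching about 37%, which flags the compound as non-specific, limit read from the data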;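 note: p53-null SaOS-2 cells with luciferase driven by a doxycycline-inducible promoter; compound on cells about two nights before reading with doxycycline added after day one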
* marks the source's active call; other numbers are inactive results; u = inconclusive; x = not tested or not shown. Compounds with a hit are over-represented: about 4.8% of the library has one in this group of screens.

SMILES | Beta cell apopt | Calb FLC | Mdm2 MdmX PPI | MPTP block | CSC inhib | Mdm2 MdmX conf | FLuc counter
O=C1Nc2ccccc2N(C(=O)c2ccc3ccccc3c2)C1c1nc2ccccc2[nH]1 (stereo not drawn) | x | x | x | -2.5 | x | x | x
O=C(COc1ccc(OCc2ccccc2)cc1)NN=C1CCCC1 | -2.7 | -3.4 | -38.2 | 0.1 | 11.8 | x | x
CCCCNc1c(-c2ccc(OC)c(SC3CCCCC3)c2)nc2cnccn12 | 21.0 | 38.9 | 34.6 | 0.2 | 2.1 | x | x
O=c1[nH]c(N/N=C/c2cc3c(cc2[N+](=O)[O-])OCO3)nc2ccccc12 | -5.2 | 4.8 | 64.0* | 2.1 | -18.6 | 6.0 | x
N=c1c2c(ncn1CCN1CCOCC1)Oc1cc(O)ccc1C2c1ccccc1 (stereo not drawn) | 4.0 | -4.1 | 15.0 | -0.9 | -11.5 | x | x
Cc1onc(-c2ccccc2Cl)c1C(=O)NCc1cccnc1 | -4.0 | 6.7 | -23.3 | 0.7 | 6.2 | x | x
CCC1OC(C)Cc2[nH][nH]c(=O)c21 (stereo not drawn) | x | x | x | 2.4 | x | x | x
Oc1[nH]c2ccccc2c1N=Nc1ccccn1 | x | x | x | -0.9 | x | x | x
CC(=O)Nc1ccc(C(C)=NNC(=O)C2CCCC2)cc1 | x | x | x | -1.1 | x | x | x
O=C1N(c2ccccc2C(F)(F)F)O[C@]1(c1ccccc1)C1CCCCC1 | -3.7 | x | 85.4* | -0.4 | 69.9 | 62.0* | 50.8*
CCCCNC(=S)N/N=C/c1cccc(OCC)c1O | 29.8 | -2.9 | 1.3 | 1.8 | -5.9 | x | x
CCC(C(=O)NCc1ccccc1)n1c(CSCCOc2ccccc2)nc2ccccc21 (stereo not drawn) | x | x | x | 0.5 | x | x | x
COc1ccc(-c2nn(-c3ccccc3)cc2/C=C/C(=O)N2CCN(c3ccccn3)CC2)cc1 | 0.8 | 20.3 | 58.6* | -2.1 | -5.6 | 18.4 | x
COc1ccc2nc(N3C(=O)/C(=C/c4ccccc4)NC3=S)sc2c1 | 14.0 | -9.4 | 54.1* | 22.6 | -3.2 | 37.5 | x
COc1ccccc1OCCN1CSC(=S)N(C)C1 | -8.9 | -50.7 | 51.7* | -2.1 | u | 37.4 | 82.0*
CN(Cc1ccncn1)C(=O)C1CCC(=O)N(Cc2cccc(C(F)(F)F)c2)C1 (stereo not drawn) | 2.4 | 2.8 | 2.7 | 1.1 | 1.6 | x | x
CC(C)(C)c1ncc(S(=O)(=O)c2ccc(C(F)(F)F)cn2)c(N)n1 | 8.8 | -6.6 | 15.1 | 4.9 | -5.6 | x | x
CC1(C)Cc2c(c(N3CCCC3)nc3sc4c(N5CCNCC5)ncnc4c23)CO1 | x | 26.2 | 57.5* | x | 10.1 | 5.3 | x
COc1cccc(-c2nc3nc(C)cc(C)n3c2NCc2ccccc2)c1 | x | x | x | -0.1 | x | x | x
CC(=O)Nc1ccc(N=Cc2c(O)c(C(=O)Nc3ccccc3)cc3ccccc23)cc1 | 12.3 | 30.9 | 77.9* | x | 97.7* | 36.8 | 103.5*
COc1cc(C(=O)N2CCN(c3ccc(C)cc3C)CC2)cc(OC)c1OC | 14.0 | 2.7 | 57.8* | -0.3 | 60.3 | 47.5* | 44.0*
COc1ccc2c(c1)-c1c(ssc1=S)C(C)(C)N2S(=O)(=O)c1ccc(C)cc1 | 2.1 | -1.3 | 58.0* | 3.1 | 65.7 | 46.1* | 61.3*
CC(=O)OC[C@]12CC[C@H]3[C@@](C)(CC[C@H]4C(C)(C)CCC[C@]34C)[C@@H]1C[C@H](C1=CC(=O)O[C@@H]1OC(C)=O)O2 | 2.0 | x | 63.4* | x | 132.1* | -11.6 | x
CNC(=S)Nc1ccc(-c2nc3ccc(C)cc3s2)cc1 | 6.0 | 40.8 | -229.6 | 1.9 | 9.8 | x | x
Cc1cc(C)c2c(n1)nn1c(N3CCN(c4ccccc4C)CC3)cc(C)nc21 | -5.8 | x | 64.1* | 2.8 | -8.8 | 14.3 | x
SMILES | Beta cell apopt | Calb FLC | Mdm2 MdmX PPI | MPTP block | CSC inhib | Mdm2 MdmX conf | FLuc counter
COc1ccccc1N1CCN(C(=O)c2ccc3[nH]c(C)c(C)c3c2)CC1 | 5.6 | -5.2 | 50.8* | 0.4 | 56.3 | 63.4* | 65.7*
Fc1cc(NCc2ccccc2)nc(NCc2ccccc2)n1 | -11.9 | 5.9 | 20.4 | 3.3 | 3.5 | x | x
Cc1cc(C)c(S(=O)(=O)Oc2ccccc2[N+](=O)[O-])c(C)c1 | x | x | x | 0.3 | x | x | x
COc1cc2c(cc1NC(=O)CN(C)Cc1ccc(OC)c(OC)c1)oc1ccccc12 | 10.8 | -10.4 | 50.6* | 1.4 | x | 59.0* | 58.0*
COC(=O)c1cc(=O)n(CCc2ccc(OC)c(OC)c2)c(=Nc2ccc(F)c(Cl)c2)s1 | 11.1 | 1.1 | 83.5* | -0.5 | 109.5* | 10.6 | x
COc1ccc(N=c2oc3ccc(OC)cc3cc2-c2nc3ccccc3[nH]2)cc1 | 44.0 | 0.1 | 92.7* | -1.6 | 18.0 | -144.6 | x
COc1ccc(OCC(=O)NCCNC(=O)c2cccnc2)cc1 | -4.1 | 45.9 | -22.3 | 0.7 | x | x | x
COc1ccc(C(=O)CC(Nc2ccc([N+](=O)[O-])cc2)c2ccc(Cl)cc2)cc1 (stereo not drawn) | 16.2 | 16.2 | 52.8* | 27.8 | 39.7 | 15.2 | x
COc1ccc2nc(N(CCN(C)C)C(=O)/C=C/c3cccs3)sc2c1 | -4.2 | -9.1 | 53.0* | 2.6 | 13.8 | 38.9 | 44.1*
O=C(c1ccc(Cl)c(Cl)c1)N1CCC(=O)N([C@H](COCc2cccc(C(F)(F)F)c2)Cc2ccccc2)CC1 | x | x | x | 1.6 | x | x | x
CC(=O)NCCNc1nc2cc(-c3ccc(Cl)cc3C)sc2c(=O)n1C | x | x | x | -0.6 | x | x | x
O=[N+]([O-])c1c(Nc2ccc(O)cc2)cc(Cl)c2nonc12 | 99.8* | 86.6* | 100.3* | 1.8 | 91.3* | 100.2* | 0.9
Cc1ccc(C(C)C)c(OCC(=O)Nc2sc3c(c2C#N)CC(C)(C)NC3(C)C)c1 | 29.3 | -15.5 | 59.0* | 3.2 | 65.2 | 30.7 | 81.2*
COc1cc2nc(Nc3ccc(C)c(Cl)c3)nc(N)c2cc1OC | 14.4 | -5.8 | 92.6* | -1.6 | 105.9* | 66.0* | 87.8*
Cc1cc(C(=O)COC(=O)c2ccccc2NCCO)c(C)n1CC1CCCO1 (stereo not drawn) | -4.6 | -4.5 | 4.7 | 0.0 | 16.8 | x | x
COC(=O)c1cc(=O)n(-c2ccccc2)c(=Nc2ccccc2)s1 | -2.1 | -8.2 | 14.1 | -0.7 | 45.5 | x | x
COc1cc2ccccc2cc1C(=O)N(CCN(C)C)c1nc2ccc(C)cc2s1 | 21.3 | -3.4 | 68.2* | 1.7 | -8.4 | 56.0* | 44.7*
COc1ccc(C(O)c2nc(-c3cccc(NC(C)=O)c3)cs2)cc1 (stereo not drawn) | x | x | x | 0.4 | x | x | x
CCOc1cc(CNC(C)(C)C)ccc1OCC(=O)Nc1cccc(C(F)(F)F)c1 | 2.1 | 3.7 | 8.2 | 2.4 | 7.6 | x | x
CCn1nc(C)c(C(=O)Nc2cc(Oc3cc(C)cc(C)c3)cc([N+](=O)[O-])c2)c1C | 13.9 | 7.5 | 52.8* | -0.1 | 70.7 | 59.5* | 51.4*
Cc1ccc(Cl)cc1NC(=O)COC(=O)CCN1C(=O)C2CC=CCC2C1=O (stereo not drawn) | -3.6 | x | -6.8 | -1.0 | 17.8 | x | x
CCc1ccc(/C=N/NC(=O)c2cc(-c3ccccc3OC)nc3ccccc23)s1 | 3.7 | 18.1 | 24.3 | 1.9 | x | x | x
